# In PMC7862700, “An all-to-all approach to the identification of sequence-specific readers for epigenetic DNA modifications on cytosine”:
# Tests used:
# Assay in all cases: DAPPL (digital affinity profiling via proximity ligation, sequencing); 10 mM Tris-HCl pH 7.5, 50 mM NaCl, 1 mM DTT, 4% glycerol, room temperature, 30 min; GST-TFs on glutathione beads, 16-mer random dsDNA library, 0.1% formaldehyde crosslink after washing; high values mean tight binding
# FLI1 = target: T1, FLI1 (Homo sapiens, UniProt Q01543 1-452); details: protein: recombinant; tags: N-terminal GST; dsDNA, one strand shown
# T1 sequence: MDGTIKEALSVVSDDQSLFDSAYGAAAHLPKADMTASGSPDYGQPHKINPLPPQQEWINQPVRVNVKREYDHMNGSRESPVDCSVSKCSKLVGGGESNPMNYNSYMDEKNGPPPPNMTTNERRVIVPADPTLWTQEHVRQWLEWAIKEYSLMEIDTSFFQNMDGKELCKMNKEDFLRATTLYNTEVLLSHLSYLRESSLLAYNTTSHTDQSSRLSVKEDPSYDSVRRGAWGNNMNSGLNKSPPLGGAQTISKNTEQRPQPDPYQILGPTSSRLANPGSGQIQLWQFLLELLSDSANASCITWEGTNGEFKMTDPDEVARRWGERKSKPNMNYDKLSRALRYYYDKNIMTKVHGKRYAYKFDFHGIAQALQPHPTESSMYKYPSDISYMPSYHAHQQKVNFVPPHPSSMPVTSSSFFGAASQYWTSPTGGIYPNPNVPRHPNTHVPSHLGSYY
# In short: (§1)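 Pools were built from human transcription factors expressed in yeast as GST fusions, captured on glutathione beads and DNA-barcoded, along with a tag-only sample. Incubation with 200 nmole of a 16-mer random double-stranded DNA library lasted 30 min at room temperature in Tris/NaCl/DTT/glycerol buffer, and was followed by washing, 0.1% formaldehyde crosslinking, proximity ligation, PCR amplification and Illumina NextSeq500 sequencing. Binding signal is the quotient of each hexamer's read frequency for a factor and its frequency for the tag-only sample.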
# ELK1 = target: T2, ELK1 (Homo sapiens, UniProt P19419 1-428); details: protein: recombinant; tags: N-terminal GST; dsDNA, one strand shown
# T2 sequence: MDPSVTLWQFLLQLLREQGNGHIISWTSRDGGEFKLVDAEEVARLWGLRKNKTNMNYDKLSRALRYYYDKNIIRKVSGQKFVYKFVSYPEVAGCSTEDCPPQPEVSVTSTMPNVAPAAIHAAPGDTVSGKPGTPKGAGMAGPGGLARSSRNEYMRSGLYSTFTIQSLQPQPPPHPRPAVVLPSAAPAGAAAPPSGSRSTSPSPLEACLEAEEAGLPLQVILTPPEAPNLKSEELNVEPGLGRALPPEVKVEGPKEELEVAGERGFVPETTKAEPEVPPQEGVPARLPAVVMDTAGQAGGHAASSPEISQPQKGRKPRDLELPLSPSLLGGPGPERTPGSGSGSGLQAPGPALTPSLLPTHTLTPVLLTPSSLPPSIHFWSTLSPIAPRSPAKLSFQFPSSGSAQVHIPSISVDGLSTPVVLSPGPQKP
# In short: as §1
# GABPA = target: T3, GABPA (Homo sapiens, UniProt Q06546 1-454); details: protein: recombinant; tags: N-terminal GST; dsDNA, one strand shown
# T3 sequence: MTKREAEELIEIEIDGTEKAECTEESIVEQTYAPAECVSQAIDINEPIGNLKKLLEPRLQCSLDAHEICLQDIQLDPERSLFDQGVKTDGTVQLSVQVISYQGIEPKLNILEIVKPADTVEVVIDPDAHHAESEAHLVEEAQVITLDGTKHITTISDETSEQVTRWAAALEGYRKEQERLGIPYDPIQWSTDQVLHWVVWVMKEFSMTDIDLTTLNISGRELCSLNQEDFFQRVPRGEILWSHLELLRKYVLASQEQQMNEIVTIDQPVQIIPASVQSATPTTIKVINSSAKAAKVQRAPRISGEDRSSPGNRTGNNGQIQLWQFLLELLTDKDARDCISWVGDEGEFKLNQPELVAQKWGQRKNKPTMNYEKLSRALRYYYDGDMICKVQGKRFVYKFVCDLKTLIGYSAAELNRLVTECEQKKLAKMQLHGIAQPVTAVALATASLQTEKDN
# In short: as §1
# ERG = target: T4, ERG (Homo sapiens, UniProt P11308 1-479); details: protein: recombinant; tags: N-terminal GST; dsDNA, one strand shown
# T4 sequence: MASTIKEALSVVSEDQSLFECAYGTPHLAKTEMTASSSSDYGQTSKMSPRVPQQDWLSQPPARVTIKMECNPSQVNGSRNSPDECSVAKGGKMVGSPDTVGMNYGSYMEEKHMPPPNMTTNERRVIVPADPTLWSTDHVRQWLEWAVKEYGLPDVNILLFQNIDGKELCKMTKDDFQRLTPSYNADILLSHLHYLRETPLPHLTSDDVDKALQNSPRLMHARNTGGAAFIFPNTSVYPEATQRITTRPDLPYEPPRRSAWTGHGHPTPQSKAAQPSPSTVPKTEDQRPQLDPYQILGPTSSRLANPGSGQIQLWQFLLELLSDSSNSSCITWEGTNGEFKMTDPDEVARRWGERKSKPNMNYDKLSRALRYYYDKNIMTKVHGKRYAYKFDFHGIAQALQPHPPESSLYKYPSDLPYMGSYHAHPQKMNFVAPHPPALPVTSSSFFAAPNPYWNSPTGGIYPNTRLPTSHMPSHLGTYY
# In short: as §1
# ELF1 = ELF1 (Homo sapiens, UniProt P32519 1-619); details: protein: recombinant; tags: N-terminal GST; dsDNA, one strand shown
# Sequence of ELF1 (P32519 whole entry): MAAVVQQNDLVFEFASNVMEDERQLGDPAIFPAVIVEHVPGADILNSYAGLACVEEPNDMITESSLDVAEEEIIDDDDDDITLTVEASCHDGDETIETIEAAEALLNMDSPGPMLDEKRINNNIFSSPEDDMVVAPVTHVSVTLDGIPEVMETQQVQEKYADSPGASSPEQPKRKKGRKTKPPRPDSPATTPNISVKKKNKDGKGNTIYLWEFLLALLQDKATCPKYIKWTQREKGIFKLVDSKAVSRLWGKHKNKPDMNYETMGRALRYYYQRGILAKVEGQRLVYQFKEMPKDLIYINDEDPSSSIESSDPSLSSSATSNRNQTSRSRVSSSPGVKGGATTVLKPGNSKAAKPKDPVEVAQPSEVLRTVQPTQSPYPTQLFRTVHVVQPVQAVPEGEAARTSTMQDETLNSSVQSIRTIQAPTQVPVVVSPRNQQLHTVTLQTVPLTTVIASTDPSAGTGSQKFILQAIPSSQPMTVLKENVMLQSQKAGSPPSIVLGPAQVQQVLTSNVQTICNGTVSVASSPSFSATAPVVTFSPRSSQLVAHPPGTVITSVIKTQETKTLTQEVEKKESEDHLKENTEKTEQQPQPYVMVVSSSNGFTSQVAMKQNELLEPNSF
# In short: as §1
# EHF = target: T5, EHF (Homo sapiens, UniProt Q9NZC4 1-300); details: protein: recombinant; tags: N-terminal GST; dsDNA, one strand shown
# T5 sequence: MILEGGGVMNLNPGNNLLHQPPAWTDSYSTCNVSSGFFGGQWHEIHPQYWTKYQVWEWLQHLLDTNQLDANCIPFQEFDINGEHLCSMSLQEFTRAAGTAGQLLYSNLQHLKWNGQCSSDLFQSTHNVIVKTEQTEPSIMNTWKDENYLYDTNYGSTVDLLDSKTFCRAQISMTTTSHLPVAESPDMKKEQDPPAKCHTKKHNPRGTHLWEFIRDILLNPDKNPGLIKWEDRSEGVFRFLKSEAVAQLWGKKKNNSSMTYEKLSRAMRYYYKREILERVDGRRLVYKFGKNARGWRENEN
# In short: as §1
# SPI1 = SPI1 (Homo sapiens, UniProt P17947 1-270); details: protein: recombinant; tags: N-terminal GST; dsDNA, one strand shown
# In short: as §1
# SPIB = SPIB (Homo sapiens, UniProt Q01892 1-262); details: protein: recombinant; tags: N-terminal GST; dsDNA, one strand shown
# Sequence of SPIB (Q01892 whole entry): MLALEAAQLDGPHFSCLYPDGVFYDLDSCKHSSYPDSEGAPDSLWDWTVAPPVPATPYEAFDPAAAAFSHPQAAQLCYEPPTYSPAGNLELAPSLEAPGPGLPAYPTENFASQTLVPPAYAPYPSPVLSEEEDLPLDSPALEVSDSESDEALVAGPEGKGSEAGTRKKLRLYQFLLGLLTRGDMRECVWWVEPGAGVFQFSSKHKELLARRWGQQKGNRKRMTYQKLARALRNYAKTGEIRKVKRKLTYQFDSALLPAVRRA
# In short: as §1
# ELK3 = target: T6, ELK3 (Homo sapiens, UniProt P41970 1-407); details: protein: recombinant; tags: N-terminal GST; dsDNA, one strand shown
# T6 sequence: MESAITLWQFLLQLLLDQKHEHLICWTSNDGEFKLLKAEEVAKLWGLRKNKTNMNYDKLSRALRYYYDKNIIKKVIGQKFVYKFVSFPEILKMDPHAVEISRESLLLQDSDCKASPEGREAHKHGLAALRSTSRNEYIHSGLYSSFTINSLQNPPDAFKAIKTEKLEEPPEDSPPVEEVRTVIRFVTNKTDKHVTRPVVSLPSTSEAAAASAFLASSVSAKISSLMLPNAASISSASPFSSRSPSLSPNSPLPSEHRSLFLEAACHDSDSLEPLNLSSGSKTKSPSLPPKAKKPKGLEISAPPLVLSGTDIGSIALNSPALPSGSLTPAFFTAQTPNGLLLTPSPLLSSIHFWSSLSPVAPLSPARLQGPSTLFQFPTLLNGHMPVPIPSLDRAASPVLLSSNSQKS
# In short: as §1
# FEV = target: T7, FEV (Homo sapiens, UniProt Q99581 1-238); details: protein: recombinant; tags: N-terminal GST; dsDNA, one strand shown
# T7 sequence: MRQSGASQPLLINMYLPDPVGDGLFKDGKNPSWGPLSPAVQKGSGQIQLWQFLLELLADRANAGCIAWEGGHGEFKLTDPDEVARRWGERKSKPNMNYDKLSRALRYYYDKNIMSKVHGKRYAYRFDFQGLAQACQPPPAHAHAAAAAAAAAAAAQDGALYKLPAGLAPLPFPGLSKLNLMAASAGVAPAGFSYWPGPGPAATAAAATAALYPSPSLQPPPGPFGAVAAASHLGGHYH
# In short: as §1
# ETV5 = ETV5 (Homo sapiens, UniProt P41161 1-510); details: protein: recombinant; tags: N-terminal GST; dsDNA, one strand shown
# Sequence of ETV5 (P41161 whole entry): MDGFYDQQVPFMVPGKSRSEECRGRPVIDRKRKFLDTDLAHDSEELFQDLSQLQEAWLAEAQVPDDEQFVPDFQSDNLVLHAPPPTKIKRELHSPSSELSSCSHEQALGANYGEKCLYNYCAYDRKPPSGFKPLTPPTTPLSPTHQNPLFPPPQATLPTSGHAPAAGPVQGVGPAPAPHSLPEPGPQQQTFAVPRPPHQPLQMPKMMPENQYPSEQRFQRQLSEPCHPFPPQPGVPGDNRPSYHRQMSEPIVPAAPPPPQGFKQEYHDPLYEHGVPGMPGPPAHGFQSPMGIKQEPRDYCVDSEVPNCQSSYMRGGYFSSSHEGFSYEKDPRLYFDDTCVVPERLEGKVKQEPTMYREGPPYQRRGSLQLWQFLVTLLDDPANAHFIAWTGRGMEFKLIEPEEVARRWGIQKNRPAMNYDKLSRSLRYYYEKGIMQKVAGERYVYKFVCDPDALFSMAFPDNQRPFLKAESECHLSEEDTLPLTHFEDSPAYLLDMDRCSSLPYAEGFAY
# In short: as §1
# HSF1 = HSF1 (Homo sapiens, UniProt Q00613 1-529); details: protein: recombinant; tags: N-terminal GST; chain copies: 3; dsDNA, one strand shown
# Sequence of HSF1 (Q00613 whole entry): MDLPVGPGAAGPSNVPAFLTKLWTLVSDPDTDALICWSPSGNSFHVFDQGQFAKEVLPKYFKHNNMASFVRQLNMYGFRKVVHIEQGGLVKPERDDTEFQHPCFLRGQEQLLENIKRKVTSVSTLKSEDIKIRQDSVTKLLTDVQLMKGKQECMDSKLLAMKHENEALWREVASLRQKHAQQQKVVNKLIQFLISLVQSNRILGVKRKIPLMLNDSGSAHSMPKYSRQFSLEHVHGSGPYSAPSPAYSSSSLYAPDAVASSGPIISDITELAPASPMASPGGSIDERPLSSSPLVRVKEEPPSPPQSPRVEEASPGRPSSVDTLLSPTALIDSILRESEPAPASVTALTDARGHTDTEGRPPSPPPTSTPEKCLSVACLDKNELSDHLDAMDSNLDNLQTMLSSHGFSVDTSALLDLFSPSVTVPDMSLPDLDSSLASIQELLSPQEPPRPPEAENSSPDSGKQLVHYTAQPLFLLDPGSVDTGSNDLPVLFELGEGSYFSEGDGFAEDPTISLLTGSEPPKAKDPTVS
# In short: as §1
# SPIC = target: T8, SPIC (Homo sapiens, UniProt Q8N5J4 1-248); details: protein: recombinant; tags: N-terminal GST; dsDNA, one strand shown
# T8 sequence: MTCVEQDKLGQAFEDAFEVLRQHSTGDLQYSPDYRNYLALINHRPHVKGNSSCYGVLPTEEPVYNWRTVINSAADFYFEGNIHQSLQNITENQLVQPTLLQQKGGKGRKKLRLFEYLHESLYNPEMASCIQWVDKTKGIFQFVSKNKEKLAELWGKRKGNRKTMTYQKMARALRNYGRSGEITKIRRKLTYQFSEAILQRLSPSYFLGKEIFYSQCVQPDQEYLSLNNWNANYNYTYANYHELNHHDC
# In short: as §1
# ELF4 = ELF4 (Homo sapiens, UniProt Q99607 1-663); details: protein: recombinant; tags: N-terminal GST; dsDNA, one strand shown
# Sequence of ELF4 (Q99607 whole entry): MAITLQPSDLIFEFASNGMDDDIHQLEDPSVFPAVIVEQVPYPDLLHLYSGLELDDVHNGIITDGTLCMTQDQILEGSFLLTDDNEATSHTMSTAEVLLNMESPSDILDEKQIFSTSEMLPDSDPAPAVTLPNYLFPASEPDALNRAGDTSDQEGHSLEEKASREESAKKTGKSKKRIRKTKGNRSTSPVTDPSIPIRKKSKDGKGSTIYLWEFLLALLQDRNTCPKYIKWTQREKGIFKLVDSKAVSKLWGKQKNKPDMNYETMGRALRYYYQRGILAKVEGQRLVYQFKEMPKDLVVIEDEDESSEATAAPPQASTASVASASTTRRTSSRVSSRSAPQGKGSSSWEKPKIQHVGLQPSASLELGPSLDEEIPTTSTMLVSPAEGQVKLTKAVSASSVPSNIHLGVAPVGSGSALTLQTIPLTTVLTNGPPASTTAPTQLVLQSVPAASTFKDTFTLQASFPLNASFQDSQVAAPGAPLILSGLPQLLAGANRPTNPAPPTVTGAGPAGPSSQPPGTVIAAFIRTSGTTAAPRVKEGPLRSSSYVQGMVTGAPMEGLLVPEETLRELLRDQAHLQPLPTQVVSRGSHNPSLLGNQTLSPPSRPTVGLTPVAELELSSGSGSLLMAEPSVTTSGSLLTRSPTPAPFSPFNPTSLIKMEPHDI
# In short: as §1
# ELK4 = target: T9, ELK4 (Homo sapiens, UniProt P28324-2 1-405); details: protein: recombinant; tags: N-terminal GST; dsDNA, one strand shown
# T9 sequence: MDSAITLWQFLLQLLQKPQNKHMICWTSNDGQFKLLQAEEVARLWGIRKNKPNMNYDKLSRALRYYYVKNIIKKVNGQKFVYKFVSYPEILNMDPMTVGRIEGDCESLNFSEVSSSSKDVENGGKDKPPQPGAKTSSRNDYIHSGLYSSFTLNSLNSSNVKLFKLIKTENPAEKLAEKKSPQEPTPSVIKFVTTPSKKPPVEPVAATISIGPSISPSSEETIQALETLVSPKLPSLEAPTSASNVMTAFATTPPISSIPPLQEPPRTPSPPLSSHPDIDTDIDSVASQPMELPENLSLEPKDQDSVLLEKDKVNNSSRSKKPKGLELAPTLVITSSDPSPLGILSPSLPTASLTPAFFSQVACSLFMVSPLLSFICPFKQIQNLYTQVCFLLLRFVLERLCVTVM
# In short: as §1
# ETV2 = target: T10, ETV2 (Homo sapiens, UniProt O00321 1-342); details: protein: recombinant; tags: N-terminal GST; dsDNA, one strand shown
# T10 sequence: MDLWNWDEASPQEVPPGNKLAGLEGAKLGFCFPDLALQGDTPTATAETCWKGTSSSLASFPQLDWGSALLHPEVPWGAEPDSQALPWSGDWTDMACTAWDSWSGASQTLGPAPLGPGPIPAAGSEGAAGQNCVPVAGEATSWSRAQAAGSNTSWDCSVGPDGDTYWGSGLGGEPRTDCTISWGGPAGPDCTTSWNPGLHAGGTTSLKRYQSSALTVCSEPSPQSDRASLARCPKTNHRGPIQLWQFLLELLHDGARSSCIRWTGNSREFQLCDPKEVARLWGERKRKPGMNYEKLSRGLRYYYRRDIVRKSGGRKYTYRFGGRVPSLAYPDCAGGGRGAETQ
# In short: as §1
# ELF3 = target: T11, ELF3 (Homo sapiens, UniProt P78545 1-371); details: protein: recombinant; tags: N-terminal GST; dsDNA, one strand shown
# T11 sequence: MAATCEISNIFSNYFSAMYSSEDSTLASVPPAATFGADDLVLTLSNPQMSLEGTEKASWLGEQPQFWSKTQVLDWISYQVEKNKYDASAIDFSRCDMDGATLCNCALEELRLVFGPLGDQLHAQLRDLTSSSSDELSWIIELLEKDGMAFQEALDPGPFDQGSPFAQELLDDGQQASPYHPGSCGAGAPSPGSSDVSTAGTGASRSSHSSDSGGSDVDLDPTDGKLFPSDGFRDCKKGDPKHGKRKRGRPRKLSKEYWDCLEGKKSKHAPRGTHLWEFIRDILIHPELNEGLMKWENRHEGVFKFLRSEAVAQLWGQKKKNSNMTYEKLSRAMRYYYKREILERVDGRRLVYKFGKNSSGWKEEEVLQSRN
# In short: as §1
# CRX = CRX (Homo sapiens, UniProt O43186 1-299); details: protein: recombinant; tags: N-terminal GST; dsDNA, one strand shown
# Sequence of CRX (O43186 whole entry): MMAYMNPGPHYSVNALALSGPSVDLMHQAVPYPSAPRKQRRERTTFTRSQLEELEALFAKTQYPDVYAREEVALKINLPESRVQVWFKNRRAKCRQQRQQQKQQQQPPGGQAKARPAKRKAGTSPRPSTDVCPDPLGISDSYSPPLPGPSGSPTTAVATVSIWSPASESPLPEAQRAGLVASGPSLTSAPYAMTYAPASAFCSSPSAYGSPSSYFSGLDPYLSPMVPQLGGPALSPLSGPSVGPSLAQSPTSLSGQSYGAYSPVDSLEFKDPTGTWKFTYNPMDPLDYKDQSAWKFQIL
# In short: as §1
# ETV1 = ETV1 (Homo sapiens, UniProt P50549 1-477); details: protein: recombinant; tags: N-terminal GST; dsDNA, one strand shown
# Sequence of ETV1 (P50549 whole entry): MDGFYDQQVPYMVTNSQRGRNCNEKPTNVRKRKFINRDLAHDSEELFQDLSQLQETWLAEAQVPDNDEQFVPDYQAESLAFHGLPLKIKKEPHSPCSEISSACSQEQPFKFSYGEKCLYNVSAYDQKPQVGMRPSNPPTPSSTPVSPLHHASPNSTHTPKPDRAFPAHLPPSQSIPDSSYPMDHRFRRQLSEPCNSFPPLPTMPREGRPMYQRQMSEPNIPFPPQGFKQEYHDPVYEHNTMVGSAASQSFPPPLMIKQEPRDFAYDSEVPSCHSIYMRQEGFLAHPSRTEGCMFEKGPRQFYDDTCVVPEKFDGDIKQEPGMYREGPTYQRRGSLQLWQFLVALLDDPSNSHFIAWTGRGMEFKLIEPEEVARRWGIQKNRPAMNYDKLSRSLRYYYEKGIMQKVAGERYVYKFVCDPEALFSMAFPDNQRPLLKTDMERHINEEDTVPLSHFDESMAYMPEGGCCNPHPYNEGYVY
# In short: as §1
sequence,measurement,setting,value
CCTTCG,binding signal,FLI1,"1.31 fold enrichment (6-mer frequency, TF over GST control)"
same,binding signal,ELK1,"1.33 fold enrichment (6-mer frequency, TF over GST control)"
same,binding signal,GABPA,"1.35 fold enrichment (6-mer frequency, TF over GST control)"
same,binding signal,ERG,"1.3 fold enrichment (6-mer frequency, TF over GST control)"
same,binding signal,ELF1,"1.33 fold enrichment (6-mer frequency, TF over GST control)"
same,binding signal,EHF,"1.19 fold enrichment (6-mer frequency, TF over GST control)"
same,binding signal,SPI1,"1.32 fold enrichment (6-mer frequency, TF over GST control)"
same,binding signal,SPIB,"1.41 fold enrichment (6-mer frequency, TF over GST control)"
same,binding signal,ELK3,"1.65 fold enrichment (6-mer frequency, TF over GST control)"
same,binding signal,FEV,"1.38 fold enrichment (6-mer frequency, TF over GST control)"
same,binding signal,ETV5,"1.3 fold enrichment (6-mer frequency, TF over GST control)"
same,binding signal,HSF1,"1.88 fold enrichment (6-mer frequency, TF over GST control)"
same,binding signal,SPIC,"1.31 fold enrichment (6-mer frequency, TF over GST control)"
same,binding signal,ELF4,"1.39 fold enrichment (6-mer frequency, TF over GST control)"
same,binding signal,ELK4,"1.34 fold enrichment (6-mer frequency, TF over GST control)"
same,binding signal,ETV2,"1.39 fold enrichment (6-mer frequency, TF over GST control)"
same,binding signal,ELF3,"1.28 fold enrichment (6-mer frequency, TF over GST control)"
same,binding signal,CRX,"1.28 fold enrichment (6-mer frequency, TF over GST control)"
same,binding signal,ETV1,"1.5 fold enrichment (6-mer frequency, TF over GST control)"
